# Screens deposited in PubChem BioAssay by several laboratories.
# HIV RNase H inh – HIV-1 RT RNase H inhibitors, primary screen, biochemical, fluorescence; RT-RNase H RNA/DNA duplex cleavage; Gag-Pol polyprotein (Human immunodeficiency virus type 1 group M subtype B (isolate …; inhibition, % at 10 µM; actives 1.9% (n = 65,000); in the data active = inhibition above about 50%
# RmlC RmlD mix – RmlC and RmlD coupled enzyme inhibitors, primary screen, biochemical, 384-well, compound mixtures, retest; RmlC/RmlD coupled enzyme inhibition, 384-well mixture HTS; inhibition, % at 5.5 µM; actives 0.39% (n = 110,000); AID 1532, 2009; in the data active = inhibition above about 30%, passing the limit was not always enough
# Active calls of the source: *; x = no result given. This excerpt belongs to a sample that is enriched for hits.
SMILES,HIV RNase H inh,RmlC RmlD mix
COc1ccccc1-c1c(C)oc2cc(OC(=O)c3ccco3)ccc2c1=O,-4,32*
O=C(Nc1cccc(-c2cn3cccnc3n2)c1)c1ccco1,-1,33
COC(=O)C1N[C@@H]([C@@H](NC(=O)COc2ccccc2)C(=O)NCc2ccc(OC)cc2)SC1(C)C (stereo partly specified),x,4
CC(C)CC(C(=O)Nc1oc(-c2ccco2)c(-c2ccco2)c1C#N)N1C(=O)c2ccccc2C1=O (stereo unspecified),62*,10
CCOc1ccc(N(CC(=O)Nc2ccc(OC)cc2)S(=O)(=O)c2c(C)noc2C)cc1,-6,-13
Cc1cc(C)cc(N(CC(=O)NCCSc2ccccn2)S(=O)(=O)c2ccccc2)c1,x,-10
O=C(Nc1nnc(C2CC2)s1)C1Cc2ccccc2CN1S(=O)(=O)c1cccs1 (stereo unspecified),59*,-13
COc1ccc(OC)c([C@@H]2OCCC=C[C@H]2C)c1,x,6
CCn1c(=N)c(C(=O)NCc2cccnc2)cc2c(=O)n3cccc(C)c3nc21,-33,x
O=C(O)CCC1OC(=O)C(O)=C1c1ccccc1 (stereo unspecified),x,10
CC(C)(C)C(=O)NC1CCN(S(=O)(=O)c2ccc(C(F)(F)F)cc2)CC1,x,-11
CC(C)C[C@H]1COCCS(=O)(=O)N1Cc1cccc(F)c1,x,12
COC(=O)[C@@]1(Cc2ccc(OC)cc2)[C@H]2c3cc(C(=O)N4CCCC4)n(CCc4c[nH]c5ccc(O)cc45)c3C[C@H]2CN1C(=O)c1ccccc1,x,-4
CCn1c(COc2ccc3c(c2)CCCC3)nnc1SCC(=O)Nc1nccs1,62*,10
COc1ccc(Cn2nnnc2C(c2cccs2)N2CCN(c3ccccc3)CC2)cc1 (stereo unspecified),9,-9
Cc1cccc(OCc2nnc(NC(=O)Cc3cccs3)s2)c1,x,-12
COc1ccc(-c2cn3c(C)c(C(=O)Nc4cccc(C)n4)sc3n2)cc1,51*,-11
COc1cc(C(c2sc3nc(C)nn3c2O)N2CCc3ccccc3C2)cc(OC)c1OC (stereo unspecified),24,-7
Cc1cc(C(=O)CSc2nnnn2-c2ccc(Cl)cc2)c(C)n1CC1CCCO1 (stereo unspecified),63*,15
O=C(CSc1n[nH]c(-c2ccncc2)n1)c1ccccc1,-5,4
COc1cc(C2c3c(oc4ccccc4c3=O)C(=O)N2Cc2ccco2)ccc1O (stereo unspecified),x,-13
O=C(Nc1ccc(N2CCOCC2)cc1)Nc1ccc2nc(-c3ccco3)c(-c3ccco3)nc2c1,68*,-10
COc1ccc(Cl)cc1-n1c(N)c(C(N)=O)sc1=S,75*,-10
COC(=O)C(N)CCCCN (stereo unspecified),x,-9
NCCCCc1cn(CC(=O)N2CCNCC2)nn1,x,-9
SMILES,HIV RNase H inh,RmlC RmlD mix
COC(=O)CCCC1=CC2=C(c3ccccc3)C(=O)C(C)(OC(=O)C3CCCC3)C(=O)C2=CN1CCc1c[nH]c2ccccc12 (stereo unspecified),x,6
COc1cccc(C(CC(=O)Nc2cccc3ccccc23)NC(=O)c2ccccc2)c1 (stereo unspecified),x,-9
COc1ccc2oc(=O)c(C(=O)N3CCN(C45CC6CC(CC(C6)C4)C5)CC3)cc2c1,-1,x
COc1ccc(-n2c(-c3ccco3)n[nH]c2=S)cc1,57*,13
N#Cc1nc(-c2ccc(OCc3ccccc3)cc2)oc1NCc1cccnc1,-13,9
COc1cc(N/C=C(\C(C)=O)c2ccccc2)cc(OC)c1,x,8
O=C(Nc1ccccc1)C1=C[C@@H](c2ccc(C(F)(F)F)cc2)C[C@@H](OCCCCO)O1,x,-11
COc1ccc(-n2ncc3c(N4CCN(c5cccc(C)c5C)CC4)ncnc32)cc1,84*,x
CC[C@H]1OC(=O)[C@H](C)[C@@H](O[C@H]2C[C@@](C)(OC)[C@@H](O)[C@H](C)O2)[C@H](C)[C@@H](O[C@@H]2O[C@H](C)C[C@H](N(C)C)[C@H]2O)[C@](C)(O)C[C@@H](C)CN(C)[C@H](C)[C@@H](O)[C@]1(C)O,x,3
Cc1ccc(-n2c(SCC(=O)NCc3ccco3)nc3sc(C)c(C)c3c2=O)cc1,55*,3
O=C(Nc1nc2ccccc2n1Cc1ccccc1)c1ccco1,-86,-8
O=C(CCCn1c(SCC(=O)NC2CCCCC2)nc2ccccc2c1=O)NCC1CCCO1 (stereo unspecified),-3,11
CCCc1cc(C(=O)Nc2sc(C)c(CC)c2C#N)no1,53*,x
COC(=O)Oc1c(Br)c(=O)oc2ccccc12,-20,30*
Cc1ccc(S(=O)(=O)N2CCN(CC(=O)NC3CCCc4ccccc43)CC2)cc1C (stereo unspecified),x,-8
CCOC(=O)N1CCC(N2C(=O)c3ccccc3C2Nc2ccc3c(C)cc(=O)oc3c2)CC1 (stereo unspecified),4,89*
Cc1cc(C)c2c(-n3cccc3)c(C(=O)NNS(=O)(=O)c3ccc(Cl)cc3)sc2n1,x,3
CCOC(=O)c1c(N)n(Cc2ccco2)c2nc3ccccc3nc12,-4,72
CCCCn1c(SCC(=O)Nc2cc(C)on2)nc2ccccc2c1=O,34,-16
N#CCSc1nc2c(cc1C#N)CCCC2,-17,0
CCN1C(=O)N[C@@H](c2ccccc2)[C@@H](C(=O)OC)[C@H]1C,x,-3
COCCCn1c(=N)c(C(=O)NCC2CCCO2)cc2c(=O)n3cccc(C)c3nc21 (stereo unspecified),-20,x
COc1cc(-c2nc3cnccn3c2Nc2ccccc2)ccc1O,0,40*
O=C(CSc1ccccn1)Nc1ccc(Br)cn1,-23,-3
CCCCN(C)C(=O)c1coc(=O)c2ccccc12,-6,1
SMILES,HIV RNase H inh,RmlC RmlD mix
O=C(CSCC(=O)NCc1ccco1)NCc1ccco1,-11,-9
COCCNC(=O)c1cc2c(=O)n3cccc(C)c3nc2n(Cc2ccncc2)c1=N,-10,40*
Cc1sc(-n2c(C)cc(/C=C3\SC(=S)NC3=O)c2C)c(C#N)c1C,x,0
COc1ccc(OC)c(N=c2oc3c(OC)cccc3cc2C(=O)NCc2ccco2)c1,88*,-16
COc1ccc(-c2csc(NC(=O)C3COc4ccccc4O3)n2)cc1OC (stereo unspecified),x,-3
COc1ccc(OC)c(NC(=O)Nc2cccc3ccccc23)c1,x,-8
Cc1cccc(N2CCN(C(=O)C(Cc3ccccc3)n3cccc3)CC2)c1C (stereo unspecified),x,-8
CCOC(=O)Cn1c(=O)oc2cc(S(=O)(=O)Nc3ccc(N(CC)CC)cc3C)ccc21,50*,6
CC(C)n1c(SCCCc2ccccc2)nc2c1c(=O)[nH]c(=O)n2C,56*,-1
CC(C)(OC1OC(CO)C(O)C(O)C1O)[C@H]1Oc2ccc3ccc(=O)oc3c2[C@H]1O (stereo partly specified),x,-22
C=CCNc1cccc(Br)c1,x,-215
CC(C)n1c2ccccc2c2nnc(SCC(=O)OCN3C(=O)c4ccccc4C3=O)nc21,7,117*
Cn1c(=O)n(-c2cccc(Cl)c2)c(=O)n1C,-11,-16
COc1cccc(NC(=O)CSc2nc3c(c(-c4ccco4)c2C#N)CCCC3)c1,58*,13
COC(=O)C[C@H]1c2cc(F)ccc2S(=O)(=O)N1Cc1ccccc1,x,-23
CCOC(=O)c1c(C)oc2c1c1c(c3ccccc32)OCN(Cc2ccccn2)C1,x,-11
NCCCC[C@H]1CNC(=S)N1CCc1cccc(F)c1,x,-8
COc1ccc2nc(-c3ccc(N)cc3)[nH]c2c1,x,24
COc1ccc(-c2c(=O)n(OCc3ccccn3)c3ccccc3[n+]2[O-])cc1OC,56*,7
